Assay results: PubChem BioAssay (Tox21)
Values joined by “and” are separate entries in the source; they are usually repeats but may differ in a detail not shown here. Equal values may be shown once. Records with an inconclusive call do not appear. The source holds several records for some structures; these can differ, active in one and inactive in another. Active and inactive are the calls of the source. Unless noted, calls follow the shape of the dose curve; as a rule, active = well fitted curve in the direction sought with a large enough effect in the repeat runs; inconclusive = weak or mixed curves; inactive = no such curve, though single readings can be large; an effect the other way counts as inactive or inconclusive.

Assays:
[1] = qHTS assay for small molecule agonists of the p53 signaling pathway (AID 651631; calls by dose curve; also: nearly all actives have a fitted effect of over 15% in size)
In short: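 Readout was fluorescence from the LiveBLAzer FRET substrate, applied for 2 h at room temperature after 16 h compound exposure at 37 °C. Cells were the p53RE-bla HCT-116 line, with beta-lactamase driven by p53 response elements.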

[2] = qHTS assay for small molecules that induce genotoxicity in human embryonic kidney cells expressing luciferase-tagged ATAD5 (AID 651632); also: nearly all actives have a fitted effect of over 15% in size
In short: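 Increased luciferase signal from ATAD5-tagged reporter cells indicates DNA-damage-driven ATAD5 induction. HEK293T cells are treated for 16 hr at 37C before detection with Amplite.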

[3] = qHTS assay for small molecule agonists of the p53 signaling pathway - cell viability (AID 651633; calls by dose curve; also: nearly all actives have a fitted effect of over 30% in size)
In short: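 p53RE-bla cells, seeded at 4,000 per well and rested 5 h at 37 C/5% CO2, received compounds in DMSO for 16 h at 37 C. CellTiter-Glo was then added, and luminescence was read after 30 min at room temperature to gauge cytotoxicity.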

[4] = qHTS assay for small molecules that induce genotoxicity in human embryonic kidney cells expressing luciferase-tagged ATAD5 - cell viability (AID 651634; calls by dose curve; also: nearly all actives have a fitted effect of over 25% in size; also: potency is read from the fitted curve at half-maximal effect)
In short: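 Cytotoxicity counterscreen in HEK293T cells bearing an ATAD5-luciferase reporter: live-cell protease activity measured by CellTiter-Fluor fluorescence after 15.5 hr compound exposure.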

[5] = qHTS assay for small molecule disruptors of the mitochondrial membrane potential - cell viability (AID 720634; calls by dose curve;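 also: human HepG2 liver cancer cells; nearly all actives have a fitted effect of over 20% in size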)
In short: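 After overnight attachment at 37 C, HepG2 cells received compound or DMSO vehicle for 1 hr. Viability is then taken from ATP-driven luminescence following a 30 min room-temperature CellTiter-Glo step.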

[6] = qHTS assay for small molecule disruptors of the mitochondrial membrane potential (AID 720635); also: potency is read from the fitted curve at half-maximal effect
In short: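 HepG2 cells (2,000/well) attached overnight at 37C, then took compound for 1 hr at 37C, 5% CO2. Mito-MPS dye was added for 30 min; fluorescence was read at 490/535 nm (monomers) and 540/590 nm (aggregates).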

[7] = qHTS assay to test for compound auto fluorescence at 590 nm (red) in HepG2 cells (AID 720674)
In short: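 Compound auto-fluorescence is scored relative to Rose Bengal sodium, measured at 540/590 nm in live HepG2 cultures after 1 hr compound contact (37 C, 5% CO2).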

[8] = qHTS assay to test for compound auto fluorescence at 535 nm (green) in HepG2 cells (AID 720675)
[9] = qHTS assay to test for compound auto fluorescence at 460 nm (blue) in HEK293 cells (AID 720678)
In short: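 Triamterene serves as the blue fluorophore standard. Compound signal at 405/460 nm is read in HEK293 wells (2,000 cells, 10% dialyzed FBS) after overnight treatment at 37C.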

[10] = qHTS assay to test for compound auto fluorescence at 590 nm (red) in HEK293 cells (AID 720679)
In short: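 We plated HEK293 cells in 10% dialyzed FBS medium, let them adhere for 4-5 hr, then added 23 nL compound. Overnight at 37C and 5% CO2 preceded fluorescence measurement at 540/590nm.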

[11] = qHTS assay to test for compound auto fluorescence at 535 nm (green) in HEK293 cells (AID 720680)
[12] = qHTS assay to test for compound auto fluorescence at 460 nm (blue) in HEK293 cell free culture (AID 720681)
In short: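 Test compounds were pinned into cell-free culture medium (DMEM with 10% FBS) and fluorescence was read directly at Ex/Em 405/460 nm. Signals were expressed as fluorescence equivalents of triamterene, with DMSO vehicle as control.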

[13] = qHTS assay to test for compound auto fluorescence at 535 nm (green) in HEK293 cell free culture (AID 720682)
In short: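 Compounds were pin-transferred into cell-free DMEM with 10% FBS, and green fluorescence was read at excitation 485 nm and emission 535 nm. Intensities were expressed as fluorescein-equivalent values.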

[14] = qHTS assay to test for compound auto fluorescence at 590 nm (red) in HEK293 cell free culture (AID 720683)
In short: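 Tox21 10K library compounds were pinned into cell-free DMEM with 10% FBS and fluorescence was read at excitation 540 nm. Activity is expressed as Rose Bengal sodium equivalency.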

[15] = qHTS assay to test for compound auto fluorescence at 590 nm (red) in HepG2 cell free culture (AID 720684)
In short: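 Measured in medium alone (MEM containing 10% FBS) following pintool addition of compound; emission at 590 nm with 540 nm excitation, referenced to Rose Bengal sodium.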

[16] = qHTS assay to test for compound auto fluorescence at 460 nm (blue) in HepG2 cell free culture (AID 720685)
In short: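 Compound (23 nL) or DMSO pinned into cell-free MEM with 10% FBS; blue fluorescence read at 405/460 nm excitation/emission, expressed as auto-fluorescence equivalency to triamterene.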

[17] = qHTS assay to test for compound auto fluorescence at 535 nm (green) in HepG2 cell free culture (AID 720686)
[18] = qHTS assay to test for compound auto fluorescence at 460 nm (blue) in HepG2 cells (AID 720687)
In short: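 Cells (2,000/well in MEM with 10% FBS) attached overnight at 37 C, then were exposed to compound or DMSO for 1 hr at 37 C, 5% CO2. Fluorescence read at Ex/Em 405/460 nm, expressed as triamterene-equivalent signal.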

[19] = molecular target: Glucocorticoid receptor (Homo sapiens) (UniProt P04150); assay: qHTS assay to identify small molecule agonists of the glucocorticoid receptor (GR) signaling pathway (AID 720691; active = well fitted activation curve with a large enough effect in the signal ratio in the repeat runs, not every such curve was filed as active; the % refers to the signal ratio); conditions: GR-bla HeLa, beta-lactamase reporter ratio, 18 h; activation: at 62.4 µM (top of the series)
Chain of Glucocorticoid receptor (Homo sapiens) (P04150 whole entry, looked up): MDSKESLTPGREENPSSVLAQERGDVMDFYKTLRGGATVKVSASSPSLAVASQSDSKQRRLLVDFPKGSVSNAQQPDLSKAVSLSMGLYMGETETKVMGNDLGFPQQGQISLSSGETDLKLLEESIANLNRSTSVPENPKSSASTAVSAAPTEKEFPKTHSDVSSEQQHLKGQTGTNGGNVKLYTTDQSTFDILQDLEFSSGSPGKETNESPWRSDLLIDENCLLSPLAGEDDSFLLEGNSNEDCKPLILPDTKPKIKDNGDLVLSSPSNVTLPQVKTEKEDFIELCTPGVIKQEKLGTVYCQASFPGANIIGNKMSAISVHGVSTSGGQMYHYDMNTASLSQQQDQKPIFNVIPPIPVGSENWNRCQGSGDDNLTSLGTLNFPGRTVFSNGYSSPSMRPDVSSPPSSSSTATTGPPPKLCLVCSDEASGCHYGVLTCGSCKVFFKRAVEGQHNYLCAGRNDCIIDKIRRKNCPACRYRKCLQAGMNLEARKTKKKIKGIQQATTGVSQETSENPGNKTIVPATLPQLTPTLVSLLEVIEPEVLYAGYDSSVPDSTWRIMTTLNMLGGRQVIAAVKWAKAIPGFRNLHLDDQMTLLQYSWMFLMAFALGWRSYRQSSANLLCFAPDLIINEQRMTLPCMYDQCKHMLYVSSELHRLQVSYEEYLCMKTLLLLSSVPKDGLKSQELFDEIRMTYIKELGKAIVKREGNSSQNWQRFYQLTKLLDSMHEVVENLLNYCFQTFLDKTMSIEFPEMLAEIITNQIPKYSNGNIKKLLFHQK
In short: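 Agonist mode in a HeLa line carrying a GRE-controlled beta-lactamase reporter. Compounds act for 18 h at 37 C before a 2 h room-temperature FRET substrate step and fluorescence reading.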

[20] = molecular target: Glucocorticoid receptor (Homo sapiens) (UniProt P04150); assay: qHTS assay to identify small molecule antagonists of the glucocorticoid receptor (GR) signaling pathway (AID 720692; active = well fitted inhibition curve with a large enough effect in the signal ratio in the repeat runs, not every such curve was filed as active; the % refers to the signal ratio)
In short: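 Cells plated, rested 4 h at 37 C/5% CO2; compounds in DMSO pin-transferred; dexamethasone added to 5 nM final; 18 h at 37 C; B/G FRET substrate added, 2 h room temperature; fluorescence measured.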

Measured: Potency

c1ccc(OCCOc2ccccc2)cc1
active: [6] 24.3 µM
not listed: [20]
inactive: all other assays above

CCCCC(CC)COC(=O)CS (stereo unspecified)
not listed: [19] | [20]
inactive: all other assays above

CN(C)CCCN
not listed: [20]
inactive: all other assays above

CC(O)COCC(C)O (stereo unspecified)
inactive: all assays above

Cc1ccc(S(N)(=O)=O)cc1
not listed: [19] | [20]
inactive: all other assays above

CCC(O)OCCCOC (stereo unspecified)
not listed: [20]
inactive: all other assays above

Nc1ccccc1[N+](=O)[O-]
active: [6] 48.6 µM
not listed: [19] | [20]
inactive: all other assays above

O=C=NCCCCCCN=C=O
not listed: [19] | [20]
inactive: all other assays above

O=C(O)c1ccc2c(c1)C(=O)OC2=O
not listed: [20]
inactive: all other assays above

c1c[nH]cn1
not listed: [20]
inactive: all other assays above

CC(=O)c1ccccc1
not listed: [19] | [20]
inactive: all other assays above

CCCCCC(N)=O
not listed: [9] | [19] | [20]
inactive: all other assays above

COc1ccc(Nc2ccccc2)c(C)c1
inactive and 48.6 µM (active): [6]
not listed: [19]
inactive: all other assays above

O=C1CCC(N2C(=O)c3ccccc3C2=O)C(=O)N1 (stereo unspecified)
not listed: [19]
inactive: all other assays above

Fc1ccc(Br)cc1
not listed: [20]
inactive: all other assays above

c1ccc2c(c1)ccc1ccccc12
active: [6] 59.5 µM
not listed: [19]
inactive: all other assays above

O=C(O)CC(C(=O)O)C(CC(=O)O)C(=O)O (stereo unspecified)
not listed: [19] | [20]
inactive: all other assays above

CCCC(C)=O
inactive: all assays above

O=C(O)c1ccc(C(=O)O)cc1
inactive: all assays above

Nc1cc([N+](=O)[O-])ccc1O
active: [4] 24.3 µM | [6] 27.3 µM
inactive: all other assays above

CCCCCCCCCC
not listed: [19] | [20]
inactive: all other assays above

CCCCCCCCCCCCCCO
active: [6] 61.1 µM
not listed: [19] | [20]
inactive: all other assays above

C[Si](O[Si](C)(C)C)O[Si](C)(C)C
not listed: [19]
inactive: all other assays above

C=C(C)C(=O)OCCOCCOCCOC(=O)C(=C)C
not listed: [20]
inactive: all other assays above

C#CCN(C)Cc1ccccc1
inactive: all assays above

O=S(=O)(O)c1ccc2ccccc2c1
not listed: [19] | [20]
inactive: all other assays above

CSCCC=O
inactive: all assays above

O=C(O)c1cc(=O)c2c(OCC(O)COc3cccc4oc(C(=O)O)cc(=O)c34)cccc2o1
not listed: [19] | [20]
inactive: all other assays above

CCC(O)OC(O)CC (stereo unspecified)
inactive: all assays above

CCCCOC(=O)COc1ccc(Cl)cc1Cl
not listed: [19] | [20]
inactive: all other assays above

CCCCCCCCCCCCS
not listed: [9] | [19] | [20]
inactive: all other assays above
